Assay outcomes as filed in PubChem BioAssay.
Hits are enriched below; roughly 4.7% of the tested compounds scored in any of these assays.
tim10-1 inh: tim10-1 yeast growth inhibition. 2.2% of 330,000 active. S. cerevisiae tim10-1 ts strain growth, BacTiter-Glo, 24 h. AID 463190. inhibition, % at 20 µM;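 active = inhibition of at least 40%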;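 also: mutant grown at 25 °C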
EBI2 block: EBI2 (human) antagonism | inhibition, % at 5 µM | 0.81% of 360,000 active | EBI2 beta-arrestin recruitment, luminescence, 7a,25-OHC stimulated; in the data active = inhibition above about 38%;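 also: enzyme fragment complementation signal reports receptor beta-arrestin coupling in cells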
Target sequence (P32249 whole entry, looked up, the tested form may be a part): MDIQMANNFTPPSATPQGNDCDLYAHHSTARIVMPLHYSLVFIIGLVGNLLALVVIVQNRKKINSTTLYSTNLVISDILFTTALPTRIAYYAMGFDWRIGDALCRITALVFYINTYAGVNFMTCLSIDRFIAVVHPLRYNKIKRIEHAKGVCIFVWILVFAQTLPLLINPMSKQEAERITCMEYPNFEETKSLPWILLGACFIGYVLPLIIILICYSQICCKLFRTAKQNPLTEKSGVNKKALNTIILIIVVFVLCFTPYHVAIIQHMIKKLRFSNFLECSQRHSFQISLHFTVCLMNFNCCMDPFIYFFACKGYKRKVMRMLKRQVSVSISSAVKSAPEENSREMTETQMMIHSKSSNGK
SKKanGAS inh: blocks kanamycin growth of S. pyogenes SKKanGAS strain. BacTiter-Glo, 6 h. inhibition, % at 7.5 µM. 1.3% of 300,000 active. AID 1662;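 active = mean replicate score, as percent of positive control median, at least 50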;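 also: strain carries kanamycin resistance gene driven by streptokinase promoter and grows in 40 µg/ml kanamycin; loss of luminescence reflects streptokinase promoter inhibition or plain growth inhibition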
TIM10 inh: growth inhibitors of TIM10 yeast strain. 1.4% of 330,000 active. inhibition, % at 10 µM. S. cerevisiae TIM10 strain growth, BacTiter-Glo luminescence, 24 h;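 active = inhibition of 40% or more at the single tested concentration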;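 also: wild-type TIM10 isogenic control strain grown at permissive 25 °C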
tim23-1 inh: inhibits growth of tim23-1 mutant yeast; S. cerevisiae tim23-1 growth, BacTiter-Glo luminescence, 24 h; inhibition, % at 20 µM; 1.3% of 330,000 active;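 active = growth inhibition of the mutant yeast at or above 50%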;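 also: temperature-sensitive mutant grown at 25 °C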
PfHsp90 yeast 2: reduces growth (ATP signal) of yeast expressing P. falciparum Hsp90 | S. cerevisiae expressing PfHsp90, BacTiter-Glo ATP, 48 h; yeast lacking PDR1 and PDR3 efflux regulators | inhibition, % at 9.4 µM | 0.32% of 310,000 active;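 active = every replicate shows inhibition above about 80%, whatever the replicate mean, limit read from the data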
EBI2 antag conf: confirmation of human EBI2 receptor antagonists | EBI2 beta-arrestin luminescence, 7a,25-OHC antagonism | inhibition, % at 5 µM | shares compounds with EBI2 block | 29% of 2,400 active;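 active = inhibition of at least 50%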
EBI2 agonist: activates EBI2, counter-screen for EBI2 antagonists | shares compounds with EBI2 block | EBI2-expressing cells, agonist mode, luminescence, 60 min; 0% vehicle, 100% 7α,25-dihydroxycholesterol control | activation, % at 5 µM | 2,400 tested, under 10 active | AID 652000;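 active = activation of at least 50%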
bGal cs: beta-galactosidase inhibition counter-screen. shares compounds with EBI2 block. 1% of 2,400 active. purified beta-galactosidase, luminescent Galacton Star, 15 min. inhibition, % at 5 µM;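 active = replicate-average signal at least 3 plate SD below neutral wells, shown as high inhibition, flagging enzyme-inhibiting false positives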;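 also: higher means stronger loss of beta-gal luminescence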
Each line names hits and unclear results; the compound was inactive in the other large screens (follow-up assays come after a bar, where shown).

CN1CCN(S(=O)(=O)c2ccc(NC(=O)Nc3cccc(Cl)c3)cc2)CC1	none
CCc1noc(C)c1C(=O)NNC(=O)c1ccc(N(CC)CC)cc1	none (no result: SKKanGAS inh)
CCn1c(C(=O)OC)cc2c1ccn2-c1ccc(F)cc1	EBI2 block 46.1 | EBI2 antag conf inactive | EBI2 agonist inactive | bGal cs inactive
CCOC(=O)c1c(NC(=O)COc2cccc3c2CCN(C)C3=O)sc2c1CCC2	EBI2 block 50.7 | EBI2 antag conf inactive | EBI2 agonist inactive | bGal cs inactive
Cc1ccc(CNC(=O)C2CCC(CNS(=O)(=O)c3cccs3)CC2)cc1 (stereo not drawn)	EBI2 block 65.6 | EBI2 antag conf inactive | EBI2 agonist inactive | bGal cs inactive
N/C(=N\OC(=O)c1ccc(Cl)cc1)c1ccn[nH]1	none
C/C(=N\NC(=O)C(c1ccccc1)c1ccccc1)c1ccc(O)cc1	none
COc1ccc(/C=C/C(=O)NC(=S)N2CCN(c3ccccn3)CC2)cc1	EBI2 block 61 (no result: PfHsp90 yeast 2) | EBI2 antag conf inactive | EBI2 agonist inactive | bGal cs inactive
COc1ccc(-c2csc(COC(=O)C(C)(C)C)n2)cc1	none
C(=C/c1nccc2c1[nH]c1ccccc12)/c1ccc2c(c1)OCO2	EBI2 block 56.3 (no result: tim10-1 inh, TIM10 inh, tim23-1 inh) | EBI2 antag conf inactive | EBI2 agonist inactive | bGal cs inactive
CC(NC(=O)C1CCN(C(=O)Nc2ccccc2)CC1)c1ccc(Cl)cc1 (stereo not drawn)	EBI2 block 46.0 (no result: SKKanGAS inh) | EBI2 antag conf inactive | EBI2 agonist inactive | bGal cs inactive
Cc1ccc(OCC(=O)N2CCN(C(=O)Cc3ccccc3)CC2)cc1	EBI2 block 57.7 | EBI2 antag conf inactive | EBI2 agonist inactive | bGal cs inactive
Cc1occc1-c1nnc(SCC(=O)NCCc2ccccc2)n1C(C)c1ccccc1 (stereo not drawn)	EBI2 block 50.6 | EBI2 antag conf inactive | EBI2 agonist inactive | bGal cs inactive
CCCc1nc2ccc(NC(C)=O)cc2c(=O)n1Cc1cccc(Cl)c1	none
CCOc1ccc(-n2c(-c3ccco3)nc3c(cnn3-c3ccc(C)cc3)c2=O)cc1	EBI2 block 46.8 | EBI2 antag conf inactive | EBI2 agonist inactive | bGal cs inactive
Cc1ccc(CCNC(=O)C23CN(Cc4ccccc4)CC2C(c2ccc([N+](=O)[O-])cc2)=NO3)cc1 (stereo not drawn)	EBI2 block 65 | EBI2 antag conf inactive | EBI2 agonist inactive | bGal cs inactive
CCCc1nn(C)c(C(=O)Nc2ccc(C)c(C)c2)c1Cl	none
Cc1cccc2c1-c1sc(C(=O)N3CCCCC3)cc1CO2	EBI2 block 78 | EBI2 antag conf 71 | EBI2 agonist inactive | bGal cs inactive
O=C(c1cc2ccccc2o1)N1CCN(S(=O)(=O)c2cccs2)CC1	EBI2 block 59.4 | EBI2 antag conf 52.9 | EBI2 agonist inactive | bGal cs inactive
COc1ccc(NC(=O)CN(C)C(=O)CCc2c[nH]c3ccccc23)cc1	none
CC(C)C[C@@H](CN1CCC[C@@H]1CN1C(=S)NC[C@@H]1Cc1ccc(O)cc1)N1C[C@H](Cc2ccc(O)cc2)N(CC2CCCCC2)C1=S	EBI2 block 88.8 (no result: tim10-1 inh, SKKanGAS inh, TIM10 inh, tim23-1 inh, PfHsp90 yeast 2) | EBI2 antag conf inactive | EBI2 agonist inactive | bGal cs inactive
CCN(C(=O)COC(=O)CCCOc1ccc(Cl)cc1C)c1c(N)n(Cc2ccccc2)c(=O)[nH]c1=O	none (no result: tim10-1 inh, SKKanGAS inh, TIM10 inh, tim23-1 inh)
OC(COc1ccccc1)CN1CCCCC1 (stereo not drawn)	none (no result: tim10-1 inh, SKKanGAS inh, TIM10 inh, tim23-1 inh, PfHsp90 yeast 2)
COc1cccc(-c2nnc(NC(C)=O)o2)c1	none
COc1ccc(OCC(=O)N2CCN(C(=O)Cc3ccccc3)CC2)cc1	EBI2 block 76.1 | EBI2 antag conf inactive | EBI2 agonist inactive | bGal cs inactive
CC1CCN(C(=O)c2cc3c(ccc4ccccc43)o2)CC1	EBI2 block 81.8 | EBI2 antag conf 61.8 | EBI2 agonist inactive | bGal cs inactive
CCOc1ccc(OCC)c(NC(=O)CN(c2ccc(OC)cc2)S(=O)(=O)c2c(C)noc2C)c1	EBI2 block 69.3 | EBI2 antag conf inactive | EBI2 agonist inactive | bGal cs inactive
Oc1ccc(-c2nnc(-c3ccccc3)c(-c3ccccc3)n2)cc1	none (no result: EBI2 block, PfHsp90 yeast 2)
COC(=O)c1[nH]c2cc(OC)ccc2c1NC(=O)CN1CCN(c2cccc(C)c2)C(C)C1 (stereo not drawn)	EBI2 block 72.5 | EBI2 antag conf 69.7 | EBI2 agonist inactive | bGal cs inactive
O=C1CCN(Cc2ccccc2)C=C1c1ccc(Br)cc1	EBI2 block 84.5 (no result: SKKanGAS inh) | EBI2 antag conf 66.7 | EBI2 agonist inactive | bGal cs inactive
COc1ccc(Cl)cc1N1C(=NC(=O)C2CCCCC2)SC2CS(=O)(=O)CC21 (stereo not drawn)	none
CCOc1ccc(C(=O)C2CCN(C(=O)c3ccc([N+](=O)[O-])cc3)CC2)cc1	EBI2 block 84 | EBI2 antag conf 53 | EBI2 agonist inactive | bGal cs inactive
COc1ccc(C(=O)C2CCN(C(=O)Nc3ccc(C)cc3)CC2)cc1	EBI2 block 49 | EBI2 antag conf inactive | EBI2 agonist inactive | bGal cs inactive
COc1ccc(NC(=O)/C(C#N)=C\c2ccc(Br)o2)cc1	none
N#CC1(NC(=O)CSc2nnc(-c3ccccc3F)o2)CCCCC1	none
CCc1ccc(Nc2ccc3nonc3c2[N+](=O)[O-])cc1	none
COc1ccc(/C=C(/NC(=O)c2ccccc2)C(=O)N2CCOCC2)cc1OC	none
O=C(c1cccc(C(F)(F)F)c1)C1CCCN(C(=O)CN2CCOC2=O)C1 (stereo not drawn)	none
C(=C\c1ccccc1)/CN1CCN(C(c2ccccc2)c2nnnn2Cc2ccccc2)CC1 (stereo not drawn)	EBI2 block 47 (no result: tim10-1 inh, SKKanGAS inh, TIM10 inh, tim23-1 inh, PfHsp90 yeast 2) | EBI2 antag conf inactive | EBI2 agonist inactive | bGal cs inactive
